Measured values from PubChem BioAssay (NCATS).
Results filed as inconclusive are left out. Where a call stands in place of a potency, no number is given. Activity calls are given as the source filed them. Calls come from the whole dose curve; as a rule, active = well fitted inhibition curve with a large enough effect; inconclusive = small, poorly fitted or top-dose-only effect; inactive = flat fitted curve, though single readings scatter.

system: Zika virus NS2B-NS3 protease; test: Primary screen GU AMC qHTS for Zika virus inhibitors (AID 1347154); details: Zika NS2B-NS3 unlinked protease, AMC fluorogenic substrate; series mostly up to 54.1 µM; note: nearly all actives have a fitted effect of over 70% in size
Source text: Avindra Nath, Ph.D., National Institute of Neurological Disorders and Stroke (NINDS), Bethesda, MD
Radhakrishnan Padmanabhan, Ph.D., Georgetown University (GU), Washington D.C.
Zika Virus causes congenital defects, including microcephaly and is associated with Guillain-Barre syndrome, eningoencephalitis and myelitis in infected adult. […] Using a target-based approach, we hope to establish a screening paradigm to uncover novel, cell-active NS2B-NS3 protease (Zika Virus) specific inhibitors from NCATS' collection of small molecules using qHTS.
Early Translation Branch (ETB)
National Center for Advancing Translational Sciences (NCATS), Rockville, MD
National Institute of Health (NIH), Bethesda, Maryland
Padmanabhan lab provided the NS2B hydrophilic domain and NS3 protease domain in a noncovalent complex used for the unlinked assay. Control compound aprotinin is obtained from Thermo Scientific (#78432; Waltham, Massachusetts). NS2B-NS3 AMC substrate (Bz-Nle-Lys-Arg-Arg-AMC; Nle-KRR-AMC) purchased from Bachem (#I-1995; Torrance, CA). Ac-VKTGKR-AMC purchased from Genscript or Bachem, Ac-FAAGKR-AMC purchased from Genscript, Ac-GLVKRR-AMC purchased from Genscript, Ac-LKKR-AMC purchased from Genscript.
GU AMC unlinked NS2B-NS3 protease qHTS protocol
Briefly, 3 microL of Zika virus unlinked NS2B-NS3 protease (25 nM for linked final concentration), in assay buffer (10 mM Tris-HCl pH 8.0 with 0.01% Tween 20) was dispensed into a 1,536-well solid-bottom black plate (Greiner Bio One, Monroe, NC). […] Plates were then read immediately on a ViewLux High-throughput CCD imager (PerkinElmer, Waltham, MA) equipped with standard UV fluorescence optics (340(30) nm excitation, 450(20) nm emission) then incubated (room temperature, protected from light) for 15 minutes (~20% conversion). The change in fluorescence intensity over the 15-minute reaction period was normalized against no-inhibitor and no-enzyme controls and the resulting percent inhibition data were fitted to a 4-parameter Hill equation. Aprotinin was used as the intraplate control.
Potency is the fitted concentration of half-maximal effect.

Row | Compound | Potency
1 | CCC(=O)NC[C@H](Cc1ccc(OCCc2nc(-c3ccccc3)oc2C)cc1)NC(C)=CC(=O)c1ccc(C(F)(F)F)cc1 | inactive
2 | CCOC1OC(=O)C[C@H]1NC(=O)[C@@H]1CCCN1C(=O)[C@@H](NC(=O)c1ccc(N)c(Cl)c1)C(C)(C)C (stereo not given in full) | inactive
3 | NCCS | inactive
4 | CC(C)(C)COc1ccc(-n2cc(C(=O)O)cn2)cc1C#N | inactive
5 | CC=CCC=CCCC(=O)[C@H]1O[C@@H]1C(N)=O | inactive
6 | COc1ccc(-c2cc(=O)c3c(O)cc(O)cc3o2)cc1O | inactive
7 | O=c1cc(-c2ccccc2)oc2cc(O)c(O)c(O)c12 | inactive
8 | N[C@H](CSC(c1ccccc1)(c1ccccc1)c1ccccc1)C(=O)O | inactive
9 | Nc1ncnc2c1ncn2[C@@H]1O[C@@H](CO)[C@H](O)[C@H]1O | inactive
10 | Cc1ccc([C@@H]2O[C@H](CO)[C@@H](O)[C@H](O)[C@@H]2O)cc1Cc1ccc(-c2ccc(F)cc2)s1 | inactive
11 | CC[C@H]1OC(=O)[C@H](C)[C@@H](O[C@H]2C[C@@](C)(OC)[C@@H](O)[C@H](C)O2)[C@H](C)[C@@H](O[C@@H]2O[C@H](C)C[C@H](N(C)C)[C@@H]2O)[C@](C)(O)C[C@@H](C)CN(C)[C@H](C)[C@@H](O)[C@]1(C)O | inactive
12 | CC(C)(Cc1ccc2ccccc2c1)NC[C@@H](O)COc1cccc(Cl)c1C#N | inactive
13 | COc1ccc2c(Oc3ccc(NC(=O)c4c(C)n(CC(C)(C)O)n(-c5ccccc5)c4=O)nc3)ccnc2c1 | inactive
14 | COc1cc2ncnc(-n3nc(-c4ccccn4)nc3N)c2cc1OC | inactive
15 | CO[C@H]1C[C@@H]2CC[C@@H](C)[C@@](O)(O2)C(=O)C(=O)N2CCCC[C@@H]2C(=O)O[C@H]([C@H](C)C[C@@H]2CC[C@H](OP(C)(C)=O)[C@H](OC)C2)CC(=O)[C@H](C)C=C(C)[C@@H](O)[C@@H](OC)C(=O)[C@H](C)C[C@H](C)C=CC=CC=C1C | inactive
16 | COc1cccc(-c2cc(=O)c3ccccc3o2)c1N | inactive
17 | Nc1ncnc2c1nc(Cl)n2[C@@H]1O[C@H](CO)[C@@H](O)[C@@H]1O | inactive
18 | NC(=O)NN=Cc1ccc([N+](=O)[O-])o1 | inactive
19 | CC(C)NCC(O)COc1cccc2[nH]ccc12 (stereo not given) | inactive
20 | Cc1ccn(-c2ccc(-c3ncco3)cc2)c(=O)c1-c1ccc2nc(N)ncc2c1 | 21.5 µM (active)

Row | Compound | Potency
21 | CC=CC[C@@H](C)C(=O)[C@H]1C(=O)N[C@@H](C(C)C)C(=O)N(C)CC(=O)N(C)[C@@H](CC(C)C)C(=O)N[C@@H](C(C)C)C(=O)N(C)[C@@H](CC(C)C)C(=O)N[C@@H](C)C(=O)N[C@H](C)C(=O)N(C)[C@@H](CC(C)C)C(=O)N(C)[C@@H](CC(C)C)C(=O)N(C)[C@@H](C(C)C)C(=O)N1C | inactive
22 | CON=C(C(=O)N[C@@H]1C(=O)N2C(C(=O)OCOC(=O)C(C)(C)C)=C(C=Cc3scnc3C)CS[C@H]12)c1csc(N)n1 | inactive
23 | Cc1ccc(Nc2cc(-c3cccc(N4C(=O)c5ccccc5C4=O)c3)ncn2)cc1NS(C)(=O)=O | inactive
24 | C[C@H]1[C@H](NC(=O)C(=NOC(C)(C)C(=O)O)c2csc(N)n2)C(=O)N1S(=O)(=O)O | inactive
25 | CN(C)Cc1cccc(N=C(c2ccccc2)c2c(O)[nH]c3cc(C(=O)N(C)C)ccc23)c1 | inactive
26 | CC1(C)S[C@H]2[C@H](NC(=O)[C@@H](N)c3ccc(O)cc3)C(=O)N2[C@@H]1C(=O)O | inactive
27 | CC(C)(C)c1cc(C(=O)O)c(NC(=O)Nc2ccc3[nH]ncc3c2)s1 | inactive
28 | Nc1nc(F)nc2c1ncn2[C@@H]1O[C@H](COP(=O)(O)O)[C@@H](O)[C@H]1O | inactive
29 | CCC(=O)O[C@]1(C(=O)CO)CC[C@H]2[C@@H]3CCC4=CC(=O)CC[C@]4(C)[C@@H]3CC[C@@]21C | inactive
30 | Clc1ccc(Cn2c(CN3CCCC3)nc3ccccc32)cc1 | inactive
31 | OC[C@H]1O[C@@H](n2cnc3c2NC=NC[C@@H]3O)C[C@H]1O | inactive
32 | O=c1[nH]cnc2c1ncn2[C@H]1CC[C@@H](CO)O1 | inactive
33 | O=C1C(Cl)=C(NCCN2CCOCC2)C(=O)c2ncccc21 | inactive
34 | CC1=C(/C=C/C(C)=C/C=C/C(C)=C/C(=O)Nc2ccc(O)cc2)C(C)(C)CCC1 | inactive
35 | Cc1cccc(Nc2nc(-c3ccncc3)cs2)c1 | inactive
36 | CCCCCN(C)CCC(O)(P(=O)(O)O)P(=O)(O)O | inactive
37 | O=C(CCN1CCN(C(=O)OCc2cc(Cl)cc(Cl)c2)CC1)c1ccc2[nH]c(=O)oc2c1 | inactive
38 | C[C@]12CC[C@@H]3c4ccc(O)cc4CC[C@H]3[C@H]1C[C@@H](O)[C@H]2O | inactive
39 | CC[C@@H]1C=C(C)C[C@H](C)C[C@H](OC)[C@H]2O[C@@](O)(C(=O)C(=O)N3CCCC[C@@H]3C(=O)O[C@H](C(C)=C[C@@H]3CC[C@H](Cl)[C@H](OC)C3)[C@H](C)[C@@H](O)CC1=O)[C@H](C)C[C@H]2OC | inactive
40 | O=C(Nc1ccccc1-c1cn2c(CN3CCNCC3)csc2n1)c1cnc2ccccc2n1 | inactive
